From the supplement of paper PMC5641865, “A screen for kinase inhibitors identifies antimicrobial imidazopyridine aminofurazans as specific inhibitors of the Listeria monocytogenes PASTA kinase PrkA” (The Journal of Biological Chemistry, 2017)
± gives the standard deviation of the averaged measurements.

Test system: Listeria monocytogenes 10403S
Assay: growth inhibition relative to ceftriaxone-alone control; higher = stronger potentiation of ceftriaxone growth inhibition
Settings: 10 µM; ceftriaxone 1 ug/ml; 12 h
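Further: End-point A600 read in BHI broth at 37 °C with 2% DMSO, inhibition computed as (1 − OD with compound plus ceftriaxone ÷ OD with ceftriaxone only) × 100.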

SMILES	growth inhibition [%]
CC[C@H](CO)Nc1nc(NCc2ccccc2)c2ncn(C(C)C)c2n1 [Roscovitine (Seliciclib, CYC202)]	22.9 ± 22
N#Cc1c(NC(=O)c2ccccc2F)sc2c1CCCC2	-3.06 ± 2.3
Fc1ccc(-c2cc(-c3c[nH]nc3-c3ccccn3)ccn2)cc1	-6.8 ± 13
COC(=O)Nc1ccc(-c2nc(N3CCOCC3)c3cnn(C4CCN(Cc5cccnc5)CC4)c3n2)cc1	33.8 ± 29
COc1ccc2[nH]c3c4[nH]c5ccc(OC)cc5c4c4c(c3c2c1)C(=O)NC4=O	-8.86 ± 4.5
O=C(NOCC(O)CO)c1cc(Br)c(F)c(F)c1Nc1ccc(I)cc1F (stereo not given)	100 ± 5.2
O=C1NC(=O)C(N2CCc3ccccc32)=C1c1ccc(Cl)cc1	14.5 ± 6
CN(C)c1cc2c(Nc3ccc4nc(Cc5ccccc5)[nH]c4c3)ncnc2cn1	-14.1 ± 8.1
COc1cc(CCc2cc(NC(=O)c3ccc(N4CC(C)NC(C)C4)cc3)n[nH]2)cc(OC)c1 (stereo not given)	38.3 ± 21
Cc1ncc(-c2ccnc(Nc3ccc(S(C)(=O)=O)cc3)n2)n1C(C)C	97.4 ± 2.4
COc1cc2ncnc(Nc3ccc(F)c(Cl)c3)c2cc1NC(=O)/C=C/CN1CCCCC1	60 ± 55
C=CC(=O)Nc1cc2c(Nc3ccc(F)c(Cl)c3)ncnc2cc1OCCCN1CCOCC1 [CI-1033 (Canertinib)]	21.5 ± 6.1
COc1cc(C=NNc2ncnc3c2cnn3Cc2ccccc2)ccc1O	-10.8 ± 3.7
COc1cccc(Nc2nccc(-c3cnn4ncccc34)n2)c1	-2.59 ± 1.4
COc1cc2c(cc1Nc1nc(Nc3cccc(F)c3C(N)=O)c3cc[nH]c3n1)N(C(=O)CN1CCN(C(C)C)CC1)CC2	-7.97 ± 11
